Shown are actives, neighbours in structure and some others; about 1.1% of the full set was active somewhere.
Eya2 inh = blocks the phosphatase activity of human Eya2. Potency, µM (highest dose often 76.9 µM), for inactives: at the highest dose activity, negative = inhibition, actives largely listed as inhibitors. recombinant Eya2, OMFP fluorescence dephosphorylation (OMFP is methylfluorescein phosphate). 330,000 compounds, 0.006% hits
Target sequence (O00167 whole entry, looked up): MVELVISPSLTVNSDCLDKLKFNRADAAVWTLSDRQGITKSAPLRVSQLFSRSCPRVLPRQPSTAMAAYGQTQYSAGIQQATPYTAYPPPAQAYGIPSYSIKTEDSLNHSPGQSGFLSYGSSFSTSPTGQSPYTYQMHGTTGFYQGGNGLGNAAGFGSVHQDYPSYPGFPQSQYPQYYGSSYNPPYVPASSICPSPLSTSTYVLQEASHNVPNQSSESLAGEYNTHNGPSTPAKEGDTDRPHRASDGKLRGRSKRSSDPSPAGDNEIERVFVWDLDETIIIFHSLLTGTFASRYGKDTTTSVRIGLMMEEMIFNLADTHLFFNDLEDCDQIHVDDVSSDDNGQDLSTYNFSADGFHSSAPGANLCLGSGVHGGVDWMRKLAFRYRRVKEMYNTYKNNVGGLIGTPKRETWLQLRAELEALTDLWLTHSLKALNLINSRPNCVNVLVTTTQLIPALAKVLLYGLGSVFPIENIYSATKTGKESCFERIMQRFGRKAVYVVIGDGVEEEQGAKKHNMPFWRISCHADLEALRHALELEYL
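Eya2 protein (added as 0.2 uM solution) was preincubated with compound for 10 min at ambient temperature in 50 mM HEPES pH 7.5, 50 mM NaCl, 5 uM MgCl2, 0.05% BSA, 1 mM DTT. OMFP (added at 50 uM) then reacted 10 min; fluorescence read at 485/525 nm.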
RGS4 inhibitor = blocks human RGS4-accelerated GTP hydrolysis; Transcreener GDP fluorescence polarization, RGS4-accelerated GTP hydrolysis; 390,000 compounds, 0.039% hits; Potency, µM (top dose mostly 114 µM), inactives show at the highest dose activity change, negative = inhibition, usual class: inhibitors; note: nearly all actives have a fitted effect of over 75% in size
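MLSMR compounds (23 nl, pin-transferred) preincubated 10 min at room temperature with a 500nM (2x) first reagent, then RGS4 at 900nM (2x) plus Transcreener GDP mix added; fluorescence polarization (620/688 nm) read before and after 90 min at 30 °C.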
TrxR1 substrate = rat thioredoxin reductase 1 substrate activity | O89049 | 390,000 compounds, 0.01% hits | purified TrxR1 substrate turnover, NADPH consumption readout | Potency, µM (series often up to 114 µM), for inactives: at the highest dose activity change, negative = substrate turnover | AID 588456; note: nearly all actives have a fitted effect of over 50% in size
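Rat TrxR1, dispensed at 90 nM, was prereduced with 400 uM NADPH (final) for 5 min at ~22 deg C, then incubated with compound 15 min before 400 uM selenite. A first-read NADPH fluorescence drop versus no-compound background flagged substrates.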
TrxR1 inh = inhibitors of rat thioredoxin reductase 1; 390,000 compounds, 1% hits; recombinant rTrxR1, NADPH fluorescence consumption, selenite substrate; Potency, µM (top dose mostly 114 µM), for the others: at the highest dose activity change, negative = inhibition, actives largely listed as inhibitors; note: nearly all actives have a fitted effect of over 65% in size
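Rat TrxR1 (90 nM in the dispensed reagent) was pre-reduced with 400 uM NADPH for 5 min at room temperature, then incubated with compound for 15 min. After 400 uM selenite was added, NADPH fluorescence (Ex 340/Em 450 nm) was followed for 8 min.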
IDH1 R132H inh = inhibitors of human mutant IDH1 R132H; IDH1-R132H enzyme, NADPH consumption, diaphorase/resazurin fluorescence; Potency, µM (top dose mostly 76.6 µM), without a hit: at the highest dose activity change, negative = inhibition, most hits filed as inhibitors; 390,000 compounds, 0.093% hits; O75874; note: nearly all actives have a fitted effect of over 65% in size
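IDH1-R132H (0.5 ug/mL dispensed) in pH 7.5 Tris buffer was preincubated 30 min with compound, then given a substrate mix of 0.016 mM NADPH and 2 mM alpha-KG for 80 min at room temperature; remaining NADPH was read by diaphorase/resazurin fluorescence.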
Active calls of the source: *; i = inactive; ? = inconclusive; . = not tested or not shown; [ ] = remark or other dose. Calls come from the whole dose curve; as a rule, active = well fitted curve in the direction sought with a large enough effect; inconclusive = small, poorly fitted or top-dose-only effect, or another doubt; inactive = no such curve, though single readings can be large; an effect the other way counts as inactive or inconclusive. % is set by controls: 0 for no effect and ±100 for the full control effect; potency is the fitted concentration of half-maximal effect.

SMILES | Eya2 inh | RGS4 inhibitor | TrxR1 substrate | TrxR1 inh | IDH1 R132H inh
COc1cccc(NC(=O)CN2C(=O)CSc3ccc(S(=O)(=O)N4CCCCC4)cc32)c1 | 2% | -10% | -2% | 10% | 7%
Cc1cccc(NC(=S)N/C(=N/S(=O)(=O)c2ccccc2)c2ccccc2)c1 | 14% | -26% | 2% | 16µM* | -1%
CC(C)(C=O)C1=CC(=O)c2ccccc2C1=O | 1% | -130% | 12% | 45µM* | 16%
CN1CCc2cccc3c2[C@@H]1Cc1ccc(O)c(O)c1-3 | 5% | i | 11% | 14µM* | 6%
CCCn1cnc2c(SCc3ccccc3F)nc(N)nc21 | . | -4% | 1%[2.29 µM] | 13%[2.29 µM] | 3%
Cc1ccc(NC(=O)N/C=C/c2ccco2)cc1 | -16% | -31% | 18% | 16µM* | 9%
CSc1ccc(CNCCCSc2ncccn2)cc1 | 0% | -17% | 6%[57.1 µM] | 14% | -2%
O=C(Nc1ccc2oc(-c3cccnc3)nc2c1)c1ccc(Br)o1 | 8% | -10% | 10% | 45µM* | 13%
COc1ccc(CN2CCc3c(c(=O)n4ncc(C(=O)N5CCN(c6ccccc6OC)CC5)c4n3C)C2)cc1 | . | 4% | 4%[57.1 µM] | 7%[57.1 µM] | -3%
O=C(/C=C/c1ccc(Br)o1)NCCCN1CCOCC1 | 5% | -52% | -3% | 8.9µM* | 1%
Cc1ccc(OCC(=O)N/N=C/c2ccc([N+](=O)[O-])o2)cc1 | -3% | 11% | -2% | ? | 3%
CCN(CC)CCCNC(=O)c1cn(CC)c2cc(N3CCN(C(=O)c4ccco4)CC3)c(F)cc2c1=O | -6% | -9% | 76% | 71µM* | 0%
O=C(NCC(=O)N(Cc1ccco1)C(C(=O)NC1CCCC1)c1ccncc1)c1cccs1 (stereo unspecified) | 0% | -10% | 0% | ? | -2%
O=C1c2[nH]nc(-c3ccccc3O)c2C(c2cccc(Cl)c2)N1Cc1ccco1 (stereo unspecified) | -7% | -7% | -7% | 4% | ?
O=C(COc1ccc([N+](=O)[O-])cc1)Nc1cc(S(=O)(=O)N2CCCCC2)ccc1N1CCCCC1 | 9% | -17% | -7% | 2% | 13%
CCSc1nnc(CNC(=O)c2ccccc2F)n1-c1ccccc1OC | -3% | -3% | 4% | 13% | 2%
O=C(c1cnn2cccnc12)N1CCN(c2ccccc2)CC1 | -1% | -7% | 9% | 32% | -6%
CCN(CC)c1nn2c(=O)c(C(=O)NCc3ccccc3Br)cnc2s1 | . | -25% | 28%[57.1 µM] | 11%[57.1 µM] | 17%
O=C1CCC(C(=O)N2CCOCC2)CN1Cc1ccc(Cl)cc1 (stereo unspecified) | 15% | 8% | 5% | 37% | 4%
C[C@@H]1CN([C@@H](C)CO)C(=O)c2cc(C#Cc3cccc(F)c3)cnc2O[C@H]1CN(C)C(=O)C1CCCCC1 | . | . | . | . | 5%
C/C=C\C=C/C(=O)Nc1cccc(C2=NOC3(C2)C[C@H](C(N)=O)N(C(=O)CC)C3)c1 (stereo partly specified) | 12% | ? | -3%[57.1 µM] | 14µM* | -9%
O=C(O)C1=CC(=C(c2ccc(O)c(C(=O)O)c2)c2ccc(O)c(C(=O)O)c2)C=CC1=O | ? | 11µM* | 30%[57.1 µM] | ? | .
Cc1ccc(NCc2ccc(O)c3ncccc23)cc1C | -7% | -21% | 5% | 2µM* | 6%
COc1ccc(/C=C2/C=Cc3ccccc32)cc1 | . | . | -1% | -16% | .
COCC(C)OC(=O)/C(C#N)=C\c1coc2ccc(C)cc2c1=O (stereo unspecified) | 13% | -44% | 7% | 28µM* | 5%
SMILES | Eya2 inh | RGS4 inhibitor | TrxR1 substrate | TrxR1 inh | IDH1 R132H inh
O=C(NCCO)c1ccc2nc(-c3ccco3)c(-c3ccco3)nc2c1 | 4% | -49% | -3% | 8.9µM* | 13%
Cc1c(C#N)c(NC(=O)CCl)n(Cc2ccc(F)cc2)c1C | 5% | 13% | 3% | ? | 1%
C=CCNc1oc(-c2ccc(-c3ccccc3)cc2)nc1C#N | -2% | -5% | -4% | 14µM* | .
CN(C(=O)/C=C/c1ccco1)c1ccccc1C(=O)O | 15% | -38%[56.9 µM] | -2% | 28µM* | 4%
COc1ccc(N2CSC3=C(C#N)C(c4cc(OC)c(OC)cc4OC)CC(=O)N3C2)c(OC)c1 (stereo unspecified) | 12% | ? | 5%[57.1 µM] | ? | 22%
CC1CCCC(C)N1C(=O)COC(=O)/C=C/c1ccc(Br)o1 (stereo unspecified) | -9% | ? | -10% | 35µM* | 8%
COc1ccc(NC(=O)N(C)C[C@H]2Oc3ccc(NC(=O)NC(C)C)cc3C(=O)N([C@H](C)CO)C[C@@H]2C)cc1 | 12% | 6% | 10%[57.1 µM] | 11%[57.1 µM] | 2%
C/C(=N/Oc1nc(C)cc(C)n1)c1ccc(Cl)cc1Cl | 2% | 26% | -5% | -2% | -2%
Cc1ccc(/C=C/C(=O)OC(C)C(=O)Nc2ccc(Cl)cn2)o1 (stereo unspecified) | -4% | -41% | 1% | 14µM* | 10%
COc1ccccc1-c1ccccc1C1=CC(=O)CC(C)(C)C1=O | . | . | . | . | 0%
CCCCn1c(SCC(=O)c2ccc3c(c2)OCCO3)nnc1-c1ccco1 | -32% | ? | -4% | 7.1µM* | 4%
Cc1sc2nc(C(C)C)nc(SCC(=O)N3CCN(C(=O)c4ccco4)CC3)c2c1C | -8% | -22% | 0%[57.1 µM] | 16µM* | -6%
CCOc1ccc(C(=O)C(CCC(CN(C)C)C(=O)c2ccc(OCC)cc2)CN(C)C)cc1 (stereo unspecified) | -3% | -13%[11.4 µM] | -10% | 2.8µM* | -6%
C#CCOc1ccc(/C=N/O)cc1Cl | -11% | 26% | -10% | -8% | 0%
CC1CCCC(NC(=O)CSC2CCCCC2)C1C (stereo unspecified) | -10% | -15% | 6%[57.1 µM] | 6%[57.1 µM] | 4%
COc1ccc(C#Cc2c(-c3ccccc3)n(C)c3ccccc23)cc1 | 10% | -48% | 22%[57.1 µM] | ? | 0%
COc1cccc(C(=O)NNC(=O)C(=O)Nc2ccc(C)c(Cl)c2)c1 | 12% | -2% | -8% | -5% | -1%
NC1=NC(=O)/C(=C\c2ccco2)S1 | -18% | -49% | -4% | 40µM* | 5%
C[C@@H]1CC=C[C@@H]2[C@H]1C(=O)N(Cc1ccccc1)[C@H]2c1cccc(Br)c1 | 8% | 9% | -2% | 11% | -3%

Source: PubChem
